Shown is part of a subset that was picked to be rich in hits.
Sm TGR block – qHTS Assay for the Inhibitors of Schistosoma Mansoni Peroxiredoxins; AID 485364, 2010; 360,000 compounds, 3% hits; Potency, µM (doses to about 114 µM), without a hit: top-dose activity change, negative = inhibition, actives largely listed as inhibitors; purified TGR, DTNB reduction, TNB absorbance 405 nm; also: potency is read from the fitted curve at half-maximal effect; % is scaled to controls: 0 for no effect and ±100 for the full control effect; nearly all actives have a fitted effect of over 60% in size
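First, TGR (20 nM dispensed) and NADPH were mixed with compound. Second, a 15 min room-temperature incubation followed. Third, further NADPH and then DTNB were added to start the reaction. Finally, TNB absorbance was monitored kinetically.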
CHX counter – Cycloheximide Counterscreen for Small Molecule Inhibitors of Shiga Toxin | cell reporter, cycloheximide protein synthesis inhibition counterscreen | max response, % | 300,000 compounds, 12% hits | AID 2314, 2010; in the data active = max response mostly above about 13%, no sharp cut-off; inactive = mostly below about 14%; also: read at 38.3 µM for the half of the compounds with a filed dose; 0% is about no effect
Giardia FBPA inh – qHTS Assay for Inhibitors of Fructose-1,6-bisphosphate Aldolase from Giardia Lamblia; A8B2U2; purified Giardia FBPA; Potency, µM (doses to about 59.6 µM), inactives show at the highest dose activity, negative = inhibition, hits mostly inhibitors; 290,000 compounds, 0.71% hits; also: potency is read from the fitted curve at half-maximal effect; % is scaled to controls: 0 for no effect and ±100 for the full control effect; nearly all actives have a fitted effect of over 55% in size
Target sequence (A8B2U2 whole entry, looked up): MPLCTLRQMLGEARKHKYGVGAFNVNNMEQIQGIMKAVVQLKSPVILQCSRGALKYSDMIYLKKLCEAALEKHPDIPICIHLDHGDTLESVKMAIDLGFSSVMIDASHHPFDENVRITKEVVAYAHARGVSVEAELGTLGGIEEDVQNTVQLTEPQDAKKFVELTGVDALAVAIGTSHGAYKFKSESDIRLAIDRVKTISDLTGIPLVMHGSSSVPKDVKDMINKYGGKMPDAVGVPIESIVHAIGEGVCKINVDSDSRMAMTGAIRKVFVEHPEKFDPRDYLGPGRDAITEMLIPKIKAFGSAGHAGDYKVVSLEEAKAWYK
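40 nM FBPA preincubated 10 min at RT with compound (up to 57.5 uM final), then substrate plus GAPDH/TPI/NAD/arsenate coupling and diaphorase/resazurin added. Fluorescence read after 20 min at RT, 525/598 nm.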
Shiga inhibitor – A qHTS for Small Molecule Inhibitors of Shiga Toxin | Vero cells, Shiga toxin protein synthesis inhibition reporter | 290,000 compounds, 9.2% hits | inhibition, % at 38.7 µM; in the data active = inhibition mostly above about 28%, no sharp cut-off; inactive = mostly below about 43%; also: 0% is about no effect
LmPK inhibitor – qHTS Assay for Inhibitors of Leishmania Mexicana Pyruvate Kinase (LmPK); Q27686; purified LmPK, Kinase-Glo ATP luminescence, 1 h; Potency, µM (highest dose often 57.5 µM), for the others: at the highest dose activity change, negative = inhibition, usual class: inhibitors; 290,000 compounds, 0.37% hits; AID 1721, 2009; also: potency is read from the fitted curve at half-maximal effect; % is scaled to controls: 0 for no effect and ±100 for the full control effect
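0.1 nM LmPK, 0.5 mM PEP, 0.1 mM ADP; 50 mM imidazole pH 7.2, 7 mM MgCl2, 50 mM KCl; 1 h RT. Kinase-Glo luminescence readout, normalized to no-enzyme (full inhibition) and uninhibited wells.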
Tb PYK inh – qHTS of Trypanosoma Brucei Inhibitors | 410,000 compounds, 0.12% hits | TbPYK enzyme, Kinase-Glo Plus ATP luminescence, 45 min | pyruvate kinase (Trypanosoma brucei), Q57TT1 | Potency, µM (doses to about 76.8 µM), for inactives: at the highest dose activity, negative = inhibition, actives largely listed as inhibitors | AID 624173, 2012; also: potency is read from the fitted curve at half-maximal effect; % is scaled to controls: 0 for no effect and ±100 for the full control effect; nearly all actives have a fitted effect of over 50% in size
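ADP (130 uM final) triggers the TbPYK reaction after compound addition; incubation is 45 min at room temperature. Kinase-Glo Plus is then added and luminescence imaged. Normalized data are fitted to concentration-effect curves.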
The depositor's hits bear a star. Unless noted, calls follow the shape of the dose curve; as a rule, active = well fitted curve in the direction sought with a large enough effect; inconclusive = small, poorly fitted or top-dose-only effect, or another doubt; inactive = no such curve, though single readings can be large; an effect the other way counts as inactive or inconclusive.

For O=C(Nc1nnc(Cc2c[nH]c3ccccc23)s1)c1ccc(Cl)cc1Cl the results were Sm TGR block 1%, CHX counter 17*, Giardia FBPA inh -10%, Shiga inhibitor 35*, LmPK inhibitor -7% and Tb PYK inh -16%.
`Cc1cc(C)n(-c2ccc(N3CCOCC3)nn2)n1` gave Sm TGR block 4%, CHX counter 33*, Giardia FBPA inh -3%, Shiga inhibitor 57*, LmPK inhibitor -18% and Tb PYK inh -9%.
For COc1ccc(N2CCN(C(=O)c3ccc4nc(N5CCCCC5)sc4c3)CC2)cc1 the results were Sm TGR block -17%, CHX counter 53*, Giardia FBPA inh -12%, Shiga inhibitor 44*, LmPK inhibitor -2% and Tb PYK inh 1%.
Cc1cnn(C(=S)NCCc2ccccc2)c1 was read as Sm TGR block 0%, CHX counter 34*, Giardia FBPA inh -14%, Shiga inhibitor 77*, LmPK inhibitor 1% and Tb PYK inh -5%.
For COc1cc(SC)ccc1C(=O)Nc1ncc(C)s1 the results were Sm TGR block 7%, CHX counter -7, Giardia FBPA inh -20%, Shiga inhibitor 9, LmPK inhibitor -4% and Tb PYK inh -7%.
`COc1ccc(S(=O)(=O)c2cn(C)c3cc(N4CCCC4)c(F)cc3c2=O)cc1` gave Sm TGR block 4% and Tb PYK inh 4%.
For CC1=NN(c2nc(-c3ccc(Cl)cc3)cs2)C(=O)C1 the results were Sm TGR block 15%, CHX counter 15*, Giardia FBPA inh 29%, Shiga inhibitor -18, LmPK inhibitor 4% and Tb PYK inh 1%.
For COc1ccc(-c2cc(C(=O)Nc3ccc(O)cc3)c3ccccc3n2)cc1OC the results were Sm TGR block 6%, CHX counter 28*, Giardia FBPA inh -27%, Shiga inhibitor 62*, LmPK inhibitor 3% and Tb PYK inh 0%.
Screening S=c1[nH]nc(-c2cc(-c3ccccc3)n[nH]2)n1/N=C/c1ccccc1 returned Sm TGR block -3%, CHX counter 1, Giardia FBPA inh 10%, Shiga inhibitor -4, LmPK inhibitor -3% and Tb PYK inh inconclusive.
`Cc1ccccc1-n1c(SCC(=O)c2cc(C)n(C)c2C)nnc1-c1ccncc1` gave Sm TGR block -24%, CHX counter 2, Giardia FBPA inh -6%, Shiga inhibitor -8, LmPK inhibitor -2% and Tb PYK inh -14%.
For O=C(c1ccc(Br)s1)N(Cc1cccnc1)c1nc2ccc(F)cc2s1 the results were Sm TGR block -5% and Tb PYK inh -3%.
COc1cc2c(cc1OC)C(c1ccc(Cl)cc1)N(c1ccc(C)c(F)c1)C(=O)C2 (centres undefined) was read as Sm TGR block 14% and Tb PYK inh 2%.
COc1ccc(Cl)cc1NC(=O)c1cc(C)nc2c1c(C)nn2-c1ccccc1 was read as Sm TGR block -4% and Tb PYK inh -1%.
`CCOc1ccc(N(C(=O)c2ccccc2Cl)C2=NC(C)(C)CS2)cc1` gave Sm TGR block -5%, CHX counter 28*, Giardia FBPA inh -5%, Shiga inhibitor 66*, LmPK inhibitor 5% and Tb PYK inh 2%.
Screening CC(C)(C)NC(=O)CN1CCN(C(=O)CCl)CC1 returned Sm TGR block 45µM*, CHX counter -7, Giardia FBPA inh -11%, Shiga inhibitor -17, LmPK inhibitor 0% and Tb PYK inh 5%.
For CCOC(=O)c1ccc(NS(=O)(=O)c2ccc(Br)s2)cc1 the results were Sm TGR block -1% and Tb PYK inh -2%.
Screening CCOc1ccc(N(C(=O)c2snc(C(N)=O)c2N)C(C(=O)NCC2CCCO2)c2ccc(C)o2)cc1 (centres undefined) returned Sm TGR block -20%, CHX counter 18*, Giardia FBPA inh -13%, Shiga inhibitor 47*, LmPK inhibitor 2% and Tb PYK inh 2%.
Screening CC(=O)Nc1nc2n(n1)C(c1ccc(Cl)cc1)C=C(C)N2 (centres undefined) returned Sm TGR block 14µM*, CHX counter 8, Giardia FBPA inh -12%, Shiga inhibitor -12, LmPK inhibitor 4% and Tb PYK inh -11%.
Screening O=C1S/C(=C\c2cccs2)C(=O)N1c1ccc(O)cc1 returned Sm TGR block 0%, CHX counter 38*, Giardia FBPA inh -1%, Shiga inhibitor 63*, LmPK inhibitor -5% and Tb PYK inh -5%.
Screening Cc1cc(C(=O)CSc2n[nH]c(N)n2)c(C)n1-c1ccc2c(c1)OCO2 returned Sm TGR block -1%, CHX counter 10*, Giardia FBPA inh 5%, Shiga inhibitor 38, LmPK inhibitor 3% and Tb PYK inh -7%.
Screening O=C(CCN1C(=O)c2ccccc2C1=O)Nc1ccc(-c2nc3ccccc3s2)cc1 returned Sm TGR block 5%, CHX counter 33*, Giardia FBPA inh 2%, Shiga inhibitor 110*, LmPK inhibitor -1% and Tb PYK inh -28%.
`CCOc1ccccc1N(C)C(=O)c1cc(S(=O)(=O)NCc2ccc(C)cc2)ccc1F` gave Sm TGR block 1% and Tb PYK inh 3%.
Screening C/C(CC(=O)Nc1cccc(Cl)c1Cl)=N\NC(=O)c1ccccc1N returned CHX counter 37*, Giardia FBPA inh -13%, Shiga inhibitor 112*, LmPK inhibitor -1% and Tb PYK inh 0%.
COc1ccc(OCc2cc(C(=O)NC(C)Cc3cccnc3)no2)c(Cl)c1 (centres undefined) was read as Sm TGR block -17%, CHX counter 27*, Shiga inhibitor 38, LmPK inhibitor 11% and Tb PYK inh -3%.
C/C(=N\NC(=O)c1c(Cl)c(C)nn1C)c1ccc(NC(=O)c2ccncc2)cc1 was read as Sm TGR block 4%, CHX counter 12*, Giardia FBPA inh 0%, Shiga inhibitor 26, LmPK inhibitor 1% and Tb PYK inh -1%.
`O=C1/C(=C/c2cccnc2)SC(=S)N1C1CCS(=O)(=O)C1` (centres undefined) gave Sm TGR block -2%, CHX counter -6, Giardia FBPA inh 2%, Shiga inhibitor 0, LmPK inhibitor -5% and Tb PYK inh 1%.
`CCOC(=O)C(C)n1cnc2sc3c(c2c1=O)CCC3` (centres undefined) gave Sm TGR block -28%, CHX counter -7, Giardia FBPA inh -8%, Shiga inhibitor -11, LmPK inhibitor 1% and Tb PYK inh 0%.
Screening CC1=C(C(=O)OC2CCCC2)C(c2cccc(Cl)c2Cl)CC(=O)N1 (centres undefined) returned Sm TGR block 2% and Tb PYK inh -3%.
